The source made the active and inactive calls. Unless noted, no rule for the calls is given here.
Test system: Aerobactin synthetase IucA (Klebsiella pneumoniae, hypervirulent)
Assay: IucA enzyme inhibition, biochemical, LOPAC library, absorbance readout (AID 1346212);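 also: 100% = no compound wells and 0% = no enzyme wells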
Conditions: IucA enzyme assay, absorbance (OD) readout; stronger effect = lower value; concentration not given here
With `CCCN(CC1CC1)c1nc(C)nc(Nc2c(Cl)cc(Cl)cc2Cl)c1Cl` the remaining activity was 102% (inactive).
For `CC(N)=O`, the remaining activity was 124% (inactive).
For `CN(CC[C@@H](Oc1ccc(C(F)(F)F)cc1)c1ccccc1)CC(=O)O`, the remaining activity was 118% (inactive).
With `C[C@@H](NC(=O)/C(C#N)=C/c1ccc(O)c(O)c1)c1ccccc1` the remaining activity was 97.8% (inactive).
With `CNc1ncnc2c1ncn2[C@H]1C[C@H](OP(=O)(O)O)[C@@H](COP(=O)(O)O)O1` the remaining activity was 124% (inactive).
In the case of `CN(C(=O)CCCOc1ccc2[nH]c(=O)ccc2c1)C1CCCCC1`, the remaining activity is reported as 124% (inactive).
For `COc1cccc(OC)c1OCCNCC1CSc2ccccc2O1` (stereo not drawn), the remaining activity was 114% (inactive).
For `C[C@]12CCC(=O)C=C1CC[C@@H]1[C@@H]2CC[C@@]2(C)[C@H]1CC[C@]2(O)C(=O)CO`, the remaining activity was 110% (inactive).
With `NC(=O)c1ccc2[nH]ccc2c1` the remaining activity was 89.8% (inactive).
In the case of `COc1cc(CNC(=O)CCCCCCC(C)C)ccc1O`, the remaining activity is reported as 96.1% (inactive).
For `Cc1ccc2c(c1)C(N1CCN(C)CC1)=Nc1cccnc1N2`, the remaining activity was 126% (inactive).
In the case of `CCN1CCc2nc(N)oc2CC1`, the remaining activity is reported as 119% (inactive).
With `CCCCCCCCCCCCCCCC(=O)OC(CC(=O)O)C[N+](C)(C)C` (stereo not drawn) the remaining activity was 116% (inactive).
In the case of `N=C(N)N1CCc2ccccc2C1`, the remaining activity is reported as 106% (inactive).

Test system: not listed separately
Assay: sensitizers of A549 cells to miR-34 induction, primary screen, imaging, A549 dox-inducible miR-34, nuclei and caspase counts (AID 1347080)
Conditions: A549 miR-34 inducible, Hoechst nuclei count, 48 h; measured here: relative caspase fold change +Dox/-Dox
Compound `O=C1OCCN1/N=C/c1ccc([N+](=O)[O-])o1` has a fold change of 1.85.
Work on `CNC(C)[C@@H]1CC[C@@H](N)[C@@H](OC2[C@@H](N)C[C@@H](N)[C@H](OC3OC[C@](C)(O)[C@H](NC)[C@H]3O)[C@H]2O)O1` (stereo partly drawn) yielded a fold change of 0.842.
Compound `O=C1CC2OCC=C3CN4CC[C@]56c7ccccc7N1C5[C@H]2[C@H]3CC46` (stereo partly drawn) has a fold change of 1.82.

Same assay, conditions: A549 miR-34 inducible, Hoechst nuclei count, 48 h; measured here: total cells with miR-34 induction; stronger effect = lower value
`O=C1OCCN1/N=C/c1ccc([N+](=O)[O-])o1` showed a cell count of 9350.
Compound `CNC(C)[C@@H]1CC[C@@H](N)[C@@H](OC2[C@@H](N)C[C@@H](N)[C@H](OC3OC[C@](C)(O)[C@H](NC)[C@H]3O)[C@H]2O)O1` (stereo partly drawn) has a cell count of 10800.
`O=C1CC2OCC=C3CN4CC[C@]56c7ccccc7N1C5[C@H]2[C@H]3CC46` (stereo partly drawn) gave a cell count of 11700.

Same assay, conditions: A549 miR-34 inducible, Hoechst nuclei count, 48 h; measured here: total cells without miR-34 induction
`O=C1OCCN1/N=C/c1ccc([N+](=O)[O-])o1` gave a cell count of 10900.
For `CNC(C)[C@@H]1CC[C@@H](N)[C@@H](OC2[C@@H](N)C[C@@H](N)[C@H](OC3OC[C@](C)(O)[C@H](NC)[C@H]3O)[C@H]2O)O1` (stereo partly drawn), the cell count was 13000.
Compound `O=C1CC2OCC=C3CN4CC[C@]56c7ccccc7N1C5[C@H]2[C@H]3CC46` (stereo partly drawn) has a cell count of 12700.

Target: Mitogen-activated protein kinase 7 (Homo sapiens) (UniProt Q13164)
Sequence (Q13164 whole entry, looked up, the tested form may be a part): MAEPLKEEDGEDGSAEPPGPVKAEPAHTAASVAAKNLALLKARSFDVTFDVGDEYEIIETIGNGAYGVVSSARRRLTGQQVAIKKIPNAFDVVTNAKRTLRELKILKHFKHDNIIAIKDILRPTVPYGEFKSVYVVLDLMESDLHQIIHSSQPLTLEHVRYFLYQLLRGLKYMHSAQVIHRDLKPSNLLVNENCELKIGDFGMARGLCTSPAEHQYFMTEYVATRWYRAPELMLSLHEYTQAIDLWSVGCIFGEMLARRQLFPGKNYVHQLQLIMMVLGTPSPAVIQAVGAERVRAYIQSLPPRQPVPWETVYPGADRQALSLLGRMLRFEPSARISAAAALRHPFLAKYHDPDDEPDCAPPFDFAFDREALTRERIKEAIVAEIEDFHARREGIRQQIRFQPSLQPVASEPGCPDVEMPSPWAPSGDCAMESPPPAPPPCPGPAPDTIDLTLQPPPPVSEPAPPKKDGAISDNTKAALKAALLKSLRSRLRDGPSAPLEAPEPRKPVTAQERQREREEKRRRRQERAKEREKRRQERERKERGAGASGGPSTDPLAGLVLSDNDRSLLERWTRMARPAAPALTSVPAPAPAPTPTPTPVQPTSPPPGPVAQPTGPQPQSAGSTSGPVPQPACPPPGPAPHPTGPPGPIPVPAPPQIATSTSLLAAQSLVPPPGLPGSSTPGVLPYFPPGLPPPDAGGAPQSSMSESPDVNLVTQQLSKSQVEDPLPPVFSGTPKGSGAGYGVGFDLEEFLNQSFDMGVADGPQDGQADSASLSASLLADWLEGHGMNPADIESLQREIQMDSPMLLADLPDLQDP
Assay: ERK5 transactivation activators in reporter cells, primary screen, cell-based, HTS (AID 1508626;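 active = luciferase signal above three times the same-plate solvent-only control wells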;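 also: luciferase driven by Gal4-ERK5 fusion binding five Gal4 sites before minimal TATA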)
Conditions: HeLa Gal4-ERK5 transactivation, 18 h, at 5 µM, stronger effect = higher value
For `CC1(C)N([O-])[N+](=O)C1(C)Br` (stereo not drawn), the luciferase signal was 44 AU (inactive).
In the case of `C=C[C@@H]1C2=CCOC(=O)C2=CO[C@H]1O[C@@H]1O[C@H](CO)[C@@H](O)[C@H](O)[C@H]1O`, the luciferase signal is reported as 64 AU (inactive).
With `CC12CCCCC1(Br)[N+](=O)N2[O-]` (stereo not drawn) the luciferase signal was 64 AU (inactive).
With `O=c1ccc2c(O)c3ccoc3cc2o1` the luciferase signal was 32 AU (inactive).
With `O=C(NC(=O)c1ccccc1Cl)Nc1ccc(OC(F)(F)F)cc1` the luciferase signal was 68 AU (inactive).
In the case of `CNC(Cc1c[nH]c2ccccc12)C(=O)O` (stereo not drawn), the luciferase signal is reported as 36 AU (inactive).
In the case of `COc1ccc2c(c1OC)C(=O)O[C@H]2[C@H]1c2cc3c(cc2CCN1C)OCO3`, the luciferase signal is reported as 76 AU (inactive).
In the case of `CC1(C)C2C[C@@H](O)[C@]3(C)C(CC[C@@]4(C)[C@H](c5ccoc5)OC(=O)[C@H]5O[C@]543)[C@@]2(C)[C@@H](O)C[C@H]1O` (stereo partly drawn), the luciferase signal is reported as 32 AU (inactive).
In the case of `c1cc2c(cc1[C@H]1OC[C@H]3[C@@H]1CO[C@H]3c1ccc3c(c1)OCO3)OCO2`, the luciferase signal is reported as 52 AU (inactive).
With `C=C1C2CC[C@H]3[C@]4(C)C[C@H](OC5OC(CO)C(OS(=O)(=O)O)C(OS(=O)(=O)O)C5OC(=O)CC(C)C)C[C@@H](C(=O)O)[C@H]4CC[C@]3(C2)[C@H]1O` (stereo partly drawn) the luciferase signal was 160 AU (inactive).

Reference: PubChem BioAssay
